Measurements as given in PubChem BioAssay AID1159580 (chemical genetic matrix, 2015).
In all, about 5,500 compounds went through this assay and about 2,000 (36%) were called active. Inconclusive results (about 18%) are left out. Cut-off read from the data, not from the text of the source: active = normalized growth mostly below about 0.91 (no sharp cut-off); inconclusive = no clear call, values can overlap the other calls; inactive = mostly above about 0.92. This is one part of the list.

Assay: chemical genetic growth profiling, strain panel (AID 1159580);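 note: tested at 20 µM; growth read once vehicle control cultures reached saturation at 30 °C; 1 = growth at the plate median or of vehicle wells; lower values mean less growth of the strain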
Settings: growth OD

Measured: normalized growth

O=C1[C@H](CCC(O)c2ccc(F)cc2)[C@@H](c2ccc(O)cc2)N1c1ccc(F)cc1 (some centres not stated)
inactive: S. cerevisiae deletion strains, locus YJR075W, strain HOC1, stronger effect = lower value 0.986 | S. cerevisiae deletion strains, locus YKL009W, strain mrt4, stronger effect = lower value 0.944 | S. cerevisiae deletion strains, locus YKL068W, stronger effect = lower value 0.989 | S. cerevisiae deletion strains, locus YKL085W, strain MDH1 (second series), stronger effect = lower value 0.983 | S. cerevisiae deletion strains, locus YKL085W, strain MDH1, stronger effect = lower value 0.983 | S. cerevisiae deletion strains, locus YKL160W, strain elf1, stronger effect = lower value 0.974 | S. cerevisiae deletion strains, locus YKL190W, strain CNB1, stronger effect = lower value 0.995 | S. cerevisiae deletion strains, locus YKR001C, strain vps1, stronger effect = lower value 0.968 | S. cerevisiae deletion strains, locus YKR026C, strain gcn3, stronger effect = lower value 0.961 | S. cerevisiae deletion strains, locus YKR091W, strain srl3, stronger effect = lower value 0.977 | S. cerevisiae deletion strains, locus YLL001W, strain dnm1, stronger effect = lower value 0.937 | S. cerevisiae deletion strains, locus YLL026W, stronger effect = lower value 0.977 | S. cerevisiae deletion strains, locus YLL041C, strain sdh2, stronger effect = lower value 0.967 | S. cerevisiae deletion strains, locus YLR027C, strain aat2, stronger effect = lower value 0.98 | S. cerevisiae deletion strains, locus YLR039C, strain RIC1, stronger effect = lower value 0.995 | S. cerevisiae deletion strains, locus YLR058C, strain SHM2, stronger effect = lower value 0.982 | S. cerevisiae deletion strains, locus YLR102C, strain apc9, stronger effect = lower value 0.972 | S. cerevisiae deletion strains, locus YLR113W, strain HOG1, stronger effect = lower value 1 | S. cerevisiae deletion strains, locus YLR221C, strain rsa3, stronger effect = lower value 0.986 | S. cerevisiae deletion strains, locus YLR258W, strain gsy2, stronger effect = lower value 0.972 | S. cerevisiae deletion strains, locus YLR262C, strain YPT6 (second series), stronger effect = lower value 0.988 | S. cerevisiae deletion strains, locus YLR262C, strain YPT6, stronger effect = lower value 0.978 | S. cerevisiae deletion strains, locus YLR268W, strain sec22, stronger effect = lower value 0.96 | S. cerevisiae deletion strains, locus YLR320W, strain mms22, stronger effect = lower value 0.975 | S. cerevisiae deletion strains, locus YLR330W, strain CHS5, stronger effect = lower value 0.988 | S. cerevisiae deletion strains, locus YLR342W, strain FKS1 (second series), stronger effect = lower value 1.01 | S. cerevisiae deletion strains, locus YLR342W, strain FKS1, stronger effect = lower value 0.973 | S. cerevisiae deletion strains, locus YLR357W, strain rsc2, stronger effect = lower value 0.978 | S. cerevisiae deletion strains, locus YLR370C, strain arc18, stronger effect = lower value 0.967 | S. cerevisiae deletion strains, locus YLR371W, strain rom2, stronger effect = lower value 0.971 | S. cerevisiae deletion strains, locus YLR384C, strain iki3, stronger effect = lower value 0.976 | S. cerevisiae deletion strains, locus YLR418C, strain cdc73, stronger effect = lower value 0.948 | S. cerevisiae deletion strains, locus YML016C, strain PPZ1, stronger effect = lower value 0.989 | S. cerevisiae deletion strains, locus YML032C, strain rad52, stronger effect = lower value 0.979 | S. cerevisiae deletion strains, locus YML120C, strain ndi1, stronger effect = lower value 0.968 | S. cerevisiae deletion strains, locus YML124C, strain tub3, stronger effect = lower value 0.977 | S. cerevisiae deletion strains, locus YMR058W, strain fet3, stronger effect = lower value 0.977 | S. cerevisiae deletion strains, locus YMR078C, strain ctf18, stronger effect = lower value 0.968 | S. cerevisiae deletion strains, locus YMR125W, strain sto1, stronger effect = lower value 0.971 | S. cerevisiae deletion strains, locus YMR129W, stronger effect = lower value 0.962 | S. cerevisiae deletion strains, locus YMR205C, strain PFK2, stronger effect = lower value 0.944 | S. cerevisiae deletion strains, locus YMR223W, strain ubp8, stronger effect = lower value 0.987 | S. cerevisiae deletion strains, locus YMR231W, strain pep5, stronger effect = lower value 0.994 | S. cerevisiae deletion strains, locus YMR263W, strain SAP30, stronger effect = lower value 0.997 | S. cerevisiae deletion strains, locus YMR307W, strain GAS1, stronger effect = lower value 0.976 | S. cerevisiae deletion strains, locus YNL067W, strain RPL9B, stronger effect = lower value 1 | S. cerevisiae deletion strains, locus YNL071W, strain lat1, stronger effect = lower value 0.984 | S. cerevisiae deletion strains, locus YNL128W, strain TEP1, stronger effect = lower value 0.994 | S. cerevisiae deletion strains, locus YNL153C, strain GIM3, stronger effect = lower value 0.995 | S. cerevisiae deletion strains, locus YNL183C, strain NPR1, stronger effect = lower value 0.961 | S. cerevisiae deletion strains, locus YNL209W, strain ssb2, stronger effect = lower value 0.99 | S. cerevisiae deletion strains, locus YNL233W, strain BNI4, stronger effect = lower value 0.984 | S. cerevisiae deletion strains, locus YNL248C, strain rpa49, stronger effect = lower value 0.965 | S. cerevisiae deletion strains, locus YNL250W, strain rad50, stronger effect = lower value 0.974 | S. cerevisiae deletion strains, locus YNL271C, strain bni1, stronger effect = lower value 0.968 | S. cerevisiae deletion strains, locus YNL298W, strain CLA4, stronger effect = lower value 0.961 | S. cerevisiae deletion strains, locus YNL307C, strain MCK1, stronger effect = lower value 0.961 | S. cerevisiae deletion strains, locus YNL322C, strain KRE1 (second series), stronger effect = lower value 0.971 | S. cerevisiae deletion strains, locus YNL322C, strain KRE1, stronger effect = lower value 0.994 | S. cerevisiae deletion strains, locus YNR049C, strain mso1, stronger effect = lower value 0.962 | S. cerevisiae deletion strains, locus YNR052C, strain pop2, stronger effect = lower value 0.973 | S. cerevisiae deletion strains, locus YOL006C, strain TOP1, stronger effect = lower value 0.908 | S. cerevisiae deletion strains, locus YOL012C, strain htz1 1.05 | S. cerevisiae deletion strains, locus YOL147C, strain pex11, stronger effect = lower value 0.975 | S. cerevisiae deletion strains, locus YOR001W, strain rrp6, stronger effect = lower value 0.967 | S. cerevisiae deletion strains, locus YOR061W, strain CKA2, stronger effect = lower value 0.984 | S. cerevisiae deletion strains, locus YOR069W, strain VPS5, stronger effect = lower value 0.987 | S. cerevisiae deletion strains, locus YOR070C, strain gyp1, stronger effect = lower value 0.982 | S. cerevisiae deletion strains, locus YOR080W, strain dia2, stronger effect = lower value 0.956 | S. cerevisiae deletion strains, locus YOR083W, strain WHI5, stronger effect = lower value 0.967 | S. cerevisiae deletion strains, locus YOR106W, strain vam3, stronger effect = lower value 0.918 | S. cerevisiae deletion strains, locus YOR136W, strain idh2, stronger effect = lower value 0.979 | S. cerevisiae deletion strains, locus YOR144C, strain elg1, stronger effect = lower value 0.968 | S. cerevisiae deletion strains, locus YOR184W, strain ser1, stronger effect = lower value 0.972 | S. cerevisiae deletion strains, locus YOR231W, strain MKK1, stronger effect = lower value 0.961 | S. cerevisiae deletion strains, locus YOR265W, strain rbl2, stronger effect = lower value 0.976 | S. cerevisiae deletion strains, locus YOR270C, strain vph1, stronger effect = lower value 0.801 | S. cerevisiae deletion strains, locus YOR290C, strain snf2, stronger effect = lower value 0.987 | S. cerevisiae deletion strains, locus YOR316C, strain cot1, stronger effect = lower value 0.966 | S. cerevisiae deletion strains, locus YPL051W, strain arl3, stronger effect = lower value 0.991 | S. cerevisiae deletion strains, locus YPL055C, strain LGE1, stronger effect = lower value 0.998 | S. cerevisiae deletion strains, locus YPL078C, strain atp4, stronger effect = lower value 0.908 | S. cerevisiae deletion strains, locus YPL106C, strain sse1, stronger effect = lower value 1 | S. cerevisiae deletion strains, locus YPL240C, strain hsp82, stronger effect = lower value 0.994 | S. cerevisiae deletion strains, locus YPL241C, strain CIN2, stronger effect = lower value 0.996 | S. cerevisiae deletion strains, locus YPL256C, strain CLN2, stronger effect = lower value 0.97 | S. cerevisiae deletion strains, locus YPR119W, strain clb2, stronger effect = lower value 0.984 | S. cerevisiae deletion strains, locus YPR141C, strain kar3, stronger effect = lower value 0.956 | S. cerevisiae deletion strains, locus YPR163C, strain tif3, stronger effect = lower value 0.962 | S. cerevisiae deletion strains, locus YPR167C, strain met16, stronger effect = lower value 0.966 | S. cerevisiae deletion strains, strain wtn01, stronger effect = lower value 0.971 | S. cerevisiae strains, strain wild type, stronger effect = lower value 1.01
